About 83,000 compounds went through this panel and 20% of them were active in at least one assay; those are over-represented in the sample as a whole.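 In brief: 96-well plates, 48 h treatment, single concentration, percent growth endpoint.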 A number with no mark means an inactive call. Calls of active or inactive are those of the source. How the source made its calls: active means growth percent below 10; inactive means the rest.

The assay concerns HL-60(TB) leukemia. As to the kind of experiment: NCI-60 one-dose screen, 48 h (100 = growth as untreated, 0 = no growth, -100 = all killed). As to conditions: 10 µM unless noted.
Consider `COc1ccc(C2=NN(C(N)=S)C(c3ccc4c(c3)OCO4)C2)cc1` (centres undefined), for which the growth is 30.4%.
To `Clc1ccc(Nc2ccnc(NCCNc3ccnc4cc(Cl)ccc34)n2)cc1` belongs -71% (active).
In the case of `C=CCC(CCC(CC=C)C(=O)OCC)C(=O)OCC` (centres undefined), the growth is 99.8%.
As to `CC1(C)CCc2cc(-c3ccn(S(=O)(=O)c4ccc(Cl)cc4)n3)ccc2O1`, the growth was 71.9%.
To `CC(C)CCOC(=O)c1ccccc1` belongs 101%; to `COc1ccc(Cn2cc3c(c2-c2ccccc2)CCc2cnoc2-3)cc1OC`, 7.72% (active); to `O=C1/C(=C\c2cn(C(=O)c3ccc(Cl)cc3)c3ccccc23)c2ccccc2N1C(=O)c1ccc(Cl)cc1`, 54.2%.
Turning to `O=C(c1ccccc1)C(Br)C(Br)c1ccccc1` (centres undefined), the growth was 39.5%.
The same measure for `C[N+]1=C(/C=C\C=C\c2ccccc2)C(C)(C)c2ccccc21`: -22.2% (active); for `C=C(CNCCc1ccc(O)cc1)[C@@H]1CC[C@]2(CO)CC[C@]3(C)[C@H](CC[C@@H]4[C@@]5(C)CCC(=O)C(C)(C)[C@@H]5CC[C@]43C)[C@@H]12`: -41.5% (active).
The same measure for `C[C@@H]1C[C@H](N)C[C@H](c2ccncc2NC(=O)c2ccc(F)c(-c3c(F)cccc3F)n2)C1`: -0.14% (active).
The same measure for `NC1CCC(Nc2nc(NCc3cc(Cl)ccc3O)c3ncn(C4CCCC4)c3n2)CC1` (centres undefined): -41.1% (active); for `NC(N)=NS(=O)(=O)c1ccc(NC2=C(I)C(=O)c3ncccc3C2=O)cc1`: 99.2%.
With `CCCCCCC(C(=O)OCC)(C(=O)OCC)C1CCCCCC1`, the growth was 106%.
On to `COc1cc(OC)cc(N2CCN(C(=O)Nc3nc4cc(F)ccc4nc3OC)CC2)c1`, for which the growth is -17% (active).
As to `CC(=O)SC1CC(=O)C=C2CCC3C4CCC(=O)OC4(C)CCC3C21C` (centres undefined), the growth is 103%.
To `CCCCOC(=O)c1ccccc1O` belongs 93.2%; to `CC1C(C)N(C(=O)CCl)c2ccccc2N1C(=O)CCl` (centres undefined), -56.9% (active).
To `C[C@@]1(C(=O)Nc2ccc(F)nc2)CCCN1c1nc(Nc2cc(C3CC3)[nH]n2)c2cccn2n1` belongs 9.68% (active); to `COc1ccc(/C=C/c2c(C(=O)/C=C/c3ccc(C(F)(F)F)cc3)c(C)nc3ccccc23)cc1`, -21.7% (active); to `COC(=O)c1cc(Cl)cc([N+](=O)[O-])c1O`, 18.8%.
Take `CCOc1nc(-c2ccccc2)cc2c(O)c(C(=O)N/N=C/c3ccc(N(C)C)cc3)[nH]c(=O)c12`: the growth is 111%.
Take `Oc1cccc2ccc(N/N=C/c3cc(CN4CCOCC4)c(O)c4ncccc34)nc12`: the growth was 0.899% (active).
Turning to `O=C(/C=C1\C(=O)N(Cc2ccccc2)c2ccccc21)c1ccc(OCCN2CCCCC2)cc1`, the growth was 7.79% (active).
To `NS(=O)(=O)Oc1ccc2c(ccn2C(=O)C23CC4CC(CC(C4)C2)C3)c1` belongs 97.6%; to `Cc1ccc(C)c2c1sc1nc(N3CCOCC3)c(C#N)c(=O)n12`, 93.4%.
The same measure for `COc1cc(/C=N/NC(=O)Cn2c(C(C)C)nc3ccccc32)ccc1O`: 85.2%; for `Cc1cc(CC(C)CC(C)(C)C)n(O)c(=O)c1` (centres undefined) (tested in a mixture with another compound): -27.7% (active); for `CCCCN(CCCC)C(=N)c1ccnc2ccccc12`: 64.8%.
As to `COc1cc2c3c(n(C4CCN(C)CC4)c(=O)c2cc1OC)-c1cc2c(cc1C3=O)OCO2`, the growth was 95%.
To `NC(=N\N=C\c1ccccc1O)/C(N)=N/N=C/c1ccccc1O` belongs 69.5%.
Turning to `CC(C)[N+](C)(CCOC(COc1ccccc1)COc1ccccc1)C(C)C`, the growth is 30.7%.
The same measure for `c1ccc(-c2cn(-c3ccccc3)c(-c3ccccc3)n2)cc1`: 40.3%.
For `COc1cc(C(=O)/C=C/c2c(-c3ccc(F)cc3)nc3sc(C)cn23)cc(OC)c1OC`, the growth was -34% (active).
On to `Cc1c(Cl)cccc1NS(=O)(=O)c1ccccc1`, for which the growth was 113%.
The same measure for `O=C(Cc1ccc(/C=C/C(=O)c2ncc[nH]2)cc1)Nc1cc(F)c(F)c(F)c1`: 7.25% (active); for `C=C(C)[C@@H]1CC[C@]2(CO)CC[C@]3(C)[C@H](CC[C@@H]4[C@@]5(C)CC[C@H](O)C(C)(C)[C@@H]5CC[C@]43C)[C@@H]12`: 66.4%.
As to `NC(=S)N=Nc1c(O)c2ccccc2c2ccccc12`, the growth is 100%.
To `Cc1nc2ccccc2c(/C=C/c2ccccc2)c1C(=O)/C=C/c1ccc(C(F)(F)F)cc1` belongs -26.9% (active).

The values above are taken from PubChem BioAssay (NCI).
